# According to PubChem BioAssay (EPA / NIEHS):
# Inconclusive results are not listed. Where a structure was tested more than once in an assay, its records may differ in their call. Calls of active or inactive are those of the source. How the source made its calls, unless noted: active means hit-call score of the fitted dose curve at least 0.9, where 1 is the maximum; inactive means score below 0.9. Peptide text beside a SMILES is read from it.
# Experiments:
# CD69, CD69 (gene 969) = assay: BSK_LPS_CD69: BioMAP Diversity Plus: LPS Assay for CD69 Biomarker Activity (AID 2284303); details: primary human HUVEC with PBMC
# Procedure, shortened: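 CD69 surface levels were read by ELISA after 24 h chemical treatment of an LPS-stimulated HUVEC plus PBMC co-culture; positive-direction fit against DMSO vehicle.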
# TTR (gene 7276) = assay: CCTE_GLTED_hTTR_0.5uM: CCTE's human Transthyretin (hTTR) Inhibition Assay, with 0.5uM TTR, Great Lakes Toxicology and Ecology Division (GLTED) Lab (AID 2284320)
# Procedure, shortened: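 Probe (ANSA) displacement from 0.5 uM human transthyretin was followed by fluorescence (ex 380, em 475) after a 2 h incubation with chemical. Activity was scored as signal loss and fitted positively relative to DMSO.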
# [1] = CCTE_Deisenroth_5AR_NBTE_donor: CCTE's 5alpha-reductase NanoBRET Target Engagement Assay […], Deisenroth Lab (AID 2284319); details: actives raise or lower the signal
# Procedure, shortened: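 Donor NanoLuc luminescence at 460-20 nm is the read-out, serving artifact detection. Transiently expressed SRD5A2-NanoLuc in HEK293T; 5 h total chemical exposure, testosterone tracer added for the final 2 h; fitting bidirectional relative to DMSO baseline.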
# [2] = CCTE_Deisenroth_5AR_NBTE_acceptor: CCTE's 5alpha-reductase NanoBRET Target Engagement Assay - Autofluorescence Screen, Deisenroth Lab (AID 2284321); details: actives raise or lower the signal;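 further: compound fluorescence in the acceptor channel under 460 nm excitation flags autofluorescence artifacts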
# Procedure, shortened: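 Autofluorescence check: ToxCast chemicals, nominal 100 uM, excitation 460 nm, n=3 runs. Acceptor fluorescence endpoint, bidirectional fit relative to DMSO. Parent assay in HEK293T, 5 h post-dose.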
# SRD5A2 (gene 6716) = assay: CCTE_Deisenroth_5AR_NBTE_ratio: CCTE's 5alpha-reductase NanoBRET Target Engagement Assay - Ratio, Deisenroth Lab (AID 2284322); details: actives raise or lower the signal
# Procedure, shortened: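 HEK293T cells transiently expressing an SRD5A2-NanoLuc fusion (20 h post-transfection) were exposed to test chemical (10 nM - 29.9 uM, 8 points) for 3 h, then testosterone tracer for a further 2 h. Acceptor/donor BRET ratio was fitted bidirectionally against DMSO baseline.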
# [3] = IUF_NPC2c_oligodendrocyte_migration_120hr: Leibniz Research Institute for Environmental Medicine (IUF) 120-hour Neural Progenitor Cell Migration Assay for Oligodendrocyte Migration (NPC2c) (AID 2284297);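 further: O4-positive oligodendrocyte migration distance divided by radial glia migration distance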
# Procedure, shortened: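 hNPC spheres (GW 16-19 cortex), PDL/laminin, DMEM/F12 3:1 + 1% N2, 37C. Dosing day 0–5, half feed day 3, DMSO ≤0.1%. Fixed 120 h; O4 ICC + Hoechst, HCI. Readout: mean oligodendrocyte distance from sphere edge / radial glia distance.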
# [4] = IUF_NPC2a_radial_glia_migration_120hr: Leibniz Research Institute for Environmental Medicine (IUF) 120-hour Neural Progenitor Cell Migration Assay for Radial Glia Migration (NPC2a) (AID 2284298)
# Procedure, shortened: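 Hoechst-stained nuclei imaged at 120 h; algorithm maps sphere core by densest nuclei, sets migration edge at density threshold, gives radial glia migration distance (um) per well vs DMSO. hNPC spheres (0.3 mm), PDL/laminin, DMEM/F12 3:1 + 1% N2.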
# [5] = IUF_NPC2a_radial_glia_migration_72hr: Leibniz Research Institute for Environmental Medicine (IUF) 72-hour Neural Progenitor Cell Migration Assay for Radial Glia Migration (NPC2a) (AID 2284299)
# Procedure, shortened: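 Radial glia migration (µm, sphere core edge to migration front, four directions averaged) from brightfield images at 72 h; hNPC spheres differentiating on PDL/laminin in N2 medium, compound exposure at 7 concentrations from plating.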
# [6] = IUF_NPC2b_neuronal_migration_120hr: Leibniz Research Institute for Environmental Medicine (IUF) 120-hour Neural Progenitor Cell Migration Assay for Neuron Migration (NPC2b) (AID 2284300)
# Procedure, shortened: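 hNPC spheres, PDL/laminin, DMEM:F12 3:1 + 1% N2, 37C/5% CO2; 7 concentrations + solvent control (DMSO ≤0.1%), 5 d exposure, half-feed day 3. Fix 120 h, TUBB3 ICC, HCI: mean neuron migration distance ÷ glia distance.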
# [7] = IUF_NPC3_neuronal_differentiation_120hr: Leibniz Research Institute for Environmental Medicine (IUF) 120-hour Neuronal Differentiation Assay (NPC3) (AID 2284301)
# Procedure, shortened: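 hNPC spheres, PDL/laminin, DMEM/F12 3:1 + 1% N2, 37C, 5% CO2; 7 concentrations + solvent control, 5 d exposure, half-change day 3. Fix 120 h; TUBB3/Hoechst ICC, CNN neuron calling; % neurons vs nuclei, DMSO-normalized.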
# [8] = IUF_NPC4_neurite_length_120hr: Leibniz Research Institute for Environmental Medicine (IUF) 120-hour Neuronal Morphology Assay for Neurite Length (NPC4) (AID 2284302)
# Procedure, shortened: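 hNPC spheres (0.3 mm, fetal brain GW 16-19) on PDL/laminin, DMEM:F12 3:1 + 1% N2, 37C 5% CO2; 7 concs + solvent control, day 0-5, half medium change d3; fix 120 h, TUBB3 ICC, mean neurite length um vs DMSO.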
# [9] = IUF_NPC5_oligodendrocyte_differentiation_120hr: Leibniz Research Institute for Environmental Medicine (IUF) 120-hour Oligodendrocyte Differentiation Assay (NPC5) (AID 2284304; active means hit-call score of the fitted dose curve at least 0.9, where 1 is the maximum;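 further: primary human fetal neural progenitor spheres plated to migrate and differentiate; share of O4-positive cells among Hoechst nuclei found by CNN image analysis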)
# Procedure, shortened: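 hNPC spheres, fetal cortex GW 16-19; PDL/laminin, DMEM:F12 3:1 + 1% N2, 37C/5% CO2; 7 concentrations + solvent control, 5 d exposure, half-change day 3. Readout: %O4+ of Hoechst+ nuclei in migration area, CNN classification; DMSO baseline.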
# [10] = IUF_NPC4_neurite_area_120hr: Leibniz Research Institute for Environmental Medicine (IUF) 120-hour Neuronal Morphology Assay for Neurite Area (NPC4) (AID 2284305; active means hit-call score of the fitted dose curve at least 0.9, where 1 is the maximum)
# Procedure, shortened: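 hNPC spheres on PDL/laminin, N2 medium, 37C/5% CO2; dosed day 0, half-medium refresh day 3; fixed 120 h; TUBB3/Hoechst ICC, high-content imaging; neurite area = mean pixels per neuron (nuclei excluded); DMSO baseline, max 0.1%.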
# [11] = IUF_NPC2-5_cytotoxicity_72hr: Cytotoxicity Assessment at 72 hours in the Leibniz Research Institute for Environmental Medicine (IUF) Neural Progenitor Cell Migration and Differentiation Assay for Cytotoxicity (NPC2-5) (AID 2284306; active means hit-call score of the fitted dose curve at least 0.9, where 1 is the maximum;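 further: LDH release into supernatant measured by resorufin fluorescence marking membrane damage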)
# Procedure, shortened: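 hNPC spheres (0.3 mm), PDL/laminin, DMEM/F12 3:1 + 1% N2; cpd from d0, 7 concs + SC, DMSO max 0.1%; half-medium refresh d3. Readout: supernatant LDH via resorufin fluorescence (RFU), 72 h; gain-of-signal fit.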
# [12] = IUF_NPC2-5_cytotoxicity_120hr: Cytotoxicity Assessment at 120 hours in the Leibniz Research Institute for Environmental Medicine (IUF) Neural Progenitor Cell Migration and Differentiation Assay (NPC2-5) (AID 2284307; active means hit-call score of the fitted dose curve at least 0.9, where 1 is the maximum)
# Procedure, shortened: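 hNPC spheres on PDL/laminin, N2 medium, 37C; 7 concs + solvent control, DMSO ≤0.1%; 5-day exposure, half medium changed day 3. LDH in supernatant at 120 h, resazurin→resorufin fluorescence, gain-of-signal.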
# [13] = IUF_NPC2-5_cell_number_120hr: Cell Number Assessment at 120 hours in the Leibniz Research Institute for Environmental Medicine (IUF) Neural Progenitor Cell Migration and Differentiation Assay (NPC2-5) (AID 2284308);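 further: count of Hoechst-stained nuclei in migration zone around plated human neural progenitor spheres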
# Procedure, shortened: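 Hoechst-stained nuclei within the migration area were counted by automated high content imaging after 120 h. Single hNPC spheres differentiated on poly-D-lysine/laminin in DMEM/F12 (3:1) with 1% N2, compound present throughout, DMSO ≤0.1%.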
# [14] = IUF_NPC2-5_viability_120hr: Viability Assessment at 120 hours in the Leibniz Research Institute for Environmental Medicine (IUF) Neural Progenitor Cell Migration and Differentiation Assay (NPC2-5) (AID 2284312)
# Procedure, shortened: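 Human fetal neural progenitor spheres (0.3 mm) plated on poly-D-lysine/laminin in N2 differentiation medium, exposed 120 h with half-medium refresh at day 3. Viability by alamar blue resazurin fluorescence; 7 concentrations, DMSO max 0.1%.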
# [15] = CCTE_Mundy_HCI_iCellGluta_NOG_NeuriteLength: CCTE's Neurite Outgrowth Assay in iCellGluta cells for Neurite Length, Mundy Lab (AID 2284318; active means hit-call score of the fitted dose curve at least 0.9, where 1 is the maximum)
# Procedure, shortened: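 Automated high-content imaging of betaIII-tubulin (Alexa Fluor-488) and Hoechst-stained cells gave neurite length, normalized to the DMSO baseline.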
# IYD (gene 389434) = assay: CCTE_GLTED_hIYD: CCTE's human Iodotyrosine Deiodinase (xIYD) Inhibition Assay, Great Lakes Toxicology and Ecology Division (GLTED) Lab (AID 2284317; active means hit-call score of the fitted dose curve at least 0.9, where 1 is the maximum;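 further: cell-free human IYD enzyme made in baculovirus insect cells; iodide freed from monoiodotyrosine measured by cerium arsenite color change at 420 nm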)
# Procedure, shortened: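 In the IYD assay, iodide released from MIT by insect-cell-expressed human enzyme was quantified after 3 h via Sandell-Kolthoff rate at 420 nm, with plate-wise normalization to MNT and solvent controls.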
# [16] = TAMU_PeakParms_SingleDonor1434_Asystole: Texas A&M University (TAMU) 1.5-hr Human Induced Pluripotent Stem Cell (iPSC)-derived Cardiomyocytes Calcium (Ca+2) Flux Assay for Cardiotoxicity: Asystole (quiescence of beating) (AID 2284328; active means hit-call score of the fitted dose curve at least 0.9, where 1 is the maximum)
# Procedure, shortened: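 Donor 1434 iPSC-cardiomyocytes exposed 90 min at 37C, 5% CO2, to 0.2, 1, 10 and 100 uM in 0.5% DMSO. Ca2+ dye fluorescence gave average peak frequency; POD is EC95, a 95% beat-rate drop versus controls.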
smiles,measurement,setting,value
C[N+](C)(C)CCCNS(=O)(=O)C(F)(F)C(F)(F)C(F)(F)C(F)(F)C(F)(F)C(F)(F)C(F)(F)C(F)(F)F,AC50,"CD69, CD69 (gene 969)",30 µM (active)
same,outcome,"CD69, CD69 (gene 969)",inactive
same,AC50,TTR (gene 7276),1.04 µM (active)
CC(C)C(=O)OCCc1ccccc1,outcome,"CD69, CD69 (gene 969)",inactive
CC1=NN(c2ccc(S(=O)(=O)O)cc2)C(=O)C1N=Nc1ccccc1 (configuration not stated),outcome,[1],inactive
same,outcome,[2],inactive
same,AC50,SRD5A2 (gene 6716),10 µM (active)
CCCCNS(=O)(=O)c1ccccc1,outcome,[3],inactive
same,outcome,[4],inactive
same,outcome,[5],inactive
same,outcome,[6],inactive
same,outcome,[7],inactive
same,outcome,[8],inactive
same,outcome,[9],inactive
same,outcome,[10],inactive
same,outcome,[11],inactive
same,outcome,[12],inactive
same,outcome,[13],inactive
same,outcome,[14],inactive
same,outcome,[15],inactive
CCCCC(CC)COC(=O)/C=C/c1ccc(OC)cc1 (configuration not stated),outcome,IYD (gene 389434),inactive
COC(=O)[C@H](Cc1ccccc1)NC(=O)[C@@H](N)CC(=O)O (H-Asp-Phe-OMe),outcome,[16],inactive
O=c1c(O)c(-c2ccc(O)cc2O)oc2cc(O)cc(O)c12,AC50,IYD (gene 389434),144 µM (active)
C=CCOC(=O)c1ccc(C(=O)OCC=C)c(C(=O)OCC=C)c1,outcome,[1],inactive
same,outcome,[2],inactive
same,outcome,SRD5A2 (gene 6716),inactive
CCCCCCCOC(=O)c1ccc(O)cc1,AC50,IYD (gene 389434),50.4 µM (active)
Cc1noc(NS(=O)(=O)c2ccc(N)cc2)c1C,outcome,[15],inactive
CCCCC/C=C\C/C=C\CCCCCCCC(=O)O,AC50,IYD (gene 389434),137 µM (active)
CCCCCCCCCCCCc1ccc(O)cc1,AC50,IYD (gene 389434),24 µM (active)
same,outcome,[1],inactive
same,outcome,[2],inactive
same,outcome,SRD5A2 (gene 6716),inactive
CCCCCCCCCC[N+](C)(CCCCCCCCCC)CCC[Si](OC)(OC)OC,AC50,IYD (gene 389434),77.2 µM (active)
same,AC50,[1],33.2 µM (active)
same,AC50,[2],33.4 µM (active)
same,outcome,SRD5A2 (gene 6716),inactive
COc1ccc(-c2coc3cc(O)cc(O)c3c2=O)cc1,outcome,[1],inactive
same,outcome,[2],inactive
same,AC50,SRD5A2 (gene 6716),23.6 µM (active)
O=C(OCc1ccccc1)c1ccc(O)cc1,outcome,[1],inactive
same,outcome,[2],inactive
same,outcome,SRD5A2 (gene 6716),inactive
CCCCCCCCCCCC(=O)N(C)CC(=O)O,outcome,"CD69, CD69 (gene 969)",inactive
same,outcome,[1],inactive
same,outcome,[2],inactive
same,outcome,SRD5A2 (gene 6716),inactive
